“And” between values parts separate entries of the source, which are not always exact repeats. Equal entries are not always repeated. The campaign covered roughly 5,500 compounds. About 2,000 (36%) were called active. Another 18% or so got no clear call; they are omitted. Cut-off read from the data, not from the text of the source: active = normalized growth mostly below about 0.91 (no sharp cut-off); inconclusive = no clear call, values can overlap the other calls; inactive = mostly above about 0.92. The list shows a part of the results.
Experiment: chemical genetic growth profiling, strain panel (AID 1159580);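 note: tested at 20 µM; growth read once vehicle control cultures reached saturation at 30 °C; 1 = growth at the plate median or of vehicle wells; lower values mean less growth of the strain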
Details: S. cerevisiae deletion strains, growth OD

Measured: normalized growth

O=C1C=CC2=C3c4cc(O)c(O)cc4CC3(O)COC2=C1O (centres undefined)
active: locus YAL013W, strain DEP1, stronger effect = lower value 0.873 | locus YDR069C, strain doa4, stronger effect = lower value 0.896 | locus YDR162C, strain NBP2, stronger effect = lower value 0.789 | locus YGR229C, strain SMI1, stronger effect = lower value 0.557 | locus YHR027C, strain rpn1, stronger effect = lower value 0.908 | locus YJL187C, strain SWE1 (second series), stronger effect = lower value 0.826
inactive: locus YAL021C, strain ccr4, stronger effect = lower value 0.933 | locus YAL026C, strain drs2, stronger effect = lower value 0.945 | locus YAL030W, strain snc1, stronger effect = lower value 1.02 | locus YBL061C, strain skt5, stronger effect = lower value 0.993 | locus YBR009C, strain hhf1, stronger effect = lower value 0.999 | locus YBR021W, strain FUR4, stronger effect = lower value 1.04 | locus YBR023C, strain chs3, stronger effect = lower value 0.949 | locus YBR171W, strain sec66, stronger effect = lower value 1.06 | locus YBR229C, strain ROT2, stronger effect = lower value 0.996 | locus YBR231C, strain swc5, stronger effect = lower value 0.929 | locus YBR279W, strain paf1, stronger effect = lower value 0.964 | locus YCL011C, strain gbp2, stronger effect = lower value 1.02 | locus YCL016C, strain dcc1, stronger effect = lower value 1.01 | locus YCL029C, strain bik1, stronger effect = lower value 1.04 | locus YCL061C, strain MRC1, stronger effect = lower value 1.01 | locus YCL069W, strain vba3, stronger effect = lower value 1.03 | locus YCR088W, strain abp1, stronger effect = lower value 1.05 | locus YDL005C, strain med2, stronger effect = lower value 1.06 | locus YDL035C, strain GPR1, stronger effect = lower value 0.904 | locus YDL040C, strain nat1, stronger effect = lower value 1.04 | locus YDL074C, strain BRE1, stronger effect = lower value 0.898 | locus YDL101C, strain DUN1, stronger effect = lower value 0.946 | locus YDL134C, strain PPH21, stronger effect = lower value 0.942 | locus YDL185W, strain tfp1, stronger effect = lower value 0.997 | locus YDL192W, strain arf1, stronger effect = lower value 0.998 | locus YDR001C, strain nth1, stronger effect = lower value 1.04 | locus YDR101C, strain arx1, stronger effect = lower value 1.06 | locus YDR137W, strain rgp1, stronger effect = lower value 0.972 | locus YDR159W, strain sac3, stronger effect = lower value 1.13 | locus YDR195W, strain ref2 1.11 | locus YDR297W, strain sur2, stronger effect = lower value 1.01 | locus YDR318W, strain mcm21, stronger effect = lower value 1.01 | locus YDR334W, strain swr1, stronger effect = lower value 0.992 | locus YDR335W, strain msn5, stronger effect = lower value 1.01 | locus YDR388W, stronger effect = lower value 1.03 | locus YDR392W, strain spt3, stronger effect = lower value 1.03 | locus YDR502C, strain sam2, stronger effect = lower value 1.01 | locus YEL003W, strain gim4, stronger effect = lower value 1.01 | locus YEL037C, strain rad23, stronger effect = lower value 1.01 | locus YEL061C, strain CIN8 (second series), stronger effect = lower value 1.04 | locus YEL061C, strain CIN8, stronger effect = lower value 0.964 | locus YER015W, strain faa2, stronger effect = lower value 0.99 | locus YER016W, strain bim1, stronger effect = lower value 1.04 | locus YER110C, stronger effect = lower value 1.05 | locus YER111C, strain swi4, stronger effect = lower value 1.01 | locus YER155C, strain BEM2 (second series), stronger effect = lower value 1.03 | locus YER155C, strain BEM2, stronger effect = lower value 1.05 | locus YER167W, strain BCK2, stronger effect = lower value 1.06 | locus YFR010W, strain ubp6, stronger effect = lower value 0.985 | locus YGL078C, strain dbp3, stronger effect = lower value 1.02 | locus YGL086W, strain mad1, stronger effect = lower value 1.02 | locus YGL167C, strain pmr1, stronger effect = lower value 1.03 | locus YGL173C, strain kem1, stronger effect = lower value 0.947 | locus YGL227W, strain vid30, stronger effect = lower value 1.06 | locus YGL240W, strain doc1, stronger effect = lower value 1.11 | locus YGL248W, strain PDE1, stronger effect = lower value 0.934 | locus YGL253W, strain hxk2, stronger effect = lower value 0.959 | locus YGR078C, strain PAC10, stronger effect = lower value 0.957 | locus YGR135W, strain pre9, stronger effect = lower value 0.985 | locus YGR252W, strain gcn5, stronger effect = lower value 0.966 | locus YHR013C, strain ard1, stronger effect = lower value 0.901 | locus YHR030C, strain SLT2, stronger effect = lower value 0.999 and 0.987 | locus YHR079C, strain IRE1 (second series), stronger effect = lower value 1.03 | locus YHR079C, strain IRE1, stronger effect = lower value 1.01 | locus YHR094C, strain hxt1, stronger effect = lower value 1.05 | locus YHR129C, strain ARP1, stronger effect = lower value 0.967 | locus YHR142W, strain chs7, stronger effect = lower value 0.943 | locus YHR200W, strain rpn10, stronger effect = lower value 1.03 | locus YIL066C, strain RNR3, stronger effect = lower value 0.881 | locus YIL073C, strain SPO22, stronger effect = lower value 0.812 | locus YIL125W, strain kgd1, stronger effect = lower value 1.01 | locus YIR030C, strain dcg1, stronger effect = lower value 1.03 | locus YJL092W, strain hpr5, stronger effect = lower value 1.04 | locus YJL095W, strain BCK1 (second series), stronger effect = lower value 1.01 | locus YJL095W, strain BCK1, stronger effect = lower value 0.926 and 1.02 | locus YJL115W, strain asf1, stronger effect = lower value 1.05 | locus YJL129C, strain trk1, stronger effect = lower value 1.09 | locus YJL134W, strain LCB3, stronger effect = lower value 0.999 | locus YJL154C, strain vps35, stronger effect = lower value 1.03 | locus YJL164C, strain tpk1, stronger effect = lower value 0.968 | locus YJL166W, strain qcr8, stronger effect = lower value 0.995 | locus YJL168C, strain set2, stronger effect = lower value 1.01 | locus YJL187C, strain SWE1, stronger effect = lower value 0.986

From PubChem BioAssay AID1159580 (chemical genetic matrix, 2015)
